Reference: PubChem BioAssay
Calls of active or inactive are those of the source. Unless noted, no rule for the calls is given here.

Assays:
[1] = tested on: XIP peptide (Xip251-270) binding; assay: small-molecule binders of XIP peptide, primary screen, biochemical, small-molecule microarray, fluorescence 635/667 nm, 0.1 µg/mL protein (AID 1182); details: fluorescent protein binding, 635 nm, higher = more signal, called active from +8 up or from −8 down
[2] = tested on: XIP peptide (Xip251-270); assay: small-molecule binders of XIP peptide, primary screen, biochemical, small-molecule microarray, fluorescence 635/667 nm, 0.5 µg/mL protein (AID 1183); details: small-molecule microarray binding, fluorescence 635 nm; higher = more signal
[3] = Plasmodium falciparum growth inhibition, primary screen, strain 3D7, DAPI fluorescence, 100 nL (AID 1184);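 also: parasites grown inside human red blood cells in medium with human serum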; details: P. falciparum 3D7 growth, 3 d, higher = more signal
[4] = biological target: Homeobox protein Hox-A13 (Mus musculus) (UniProt Q62424); assay: inhibitors of HoxA13-DNA binding, primary screen, biochemical, fluorescence polarization, labeled oligonucleotide (AID 1185); details: 15 min, higher = more signal, called active from +8 up or from −8 down
Homeobox protein Hox-A13 (Mus musculus), sequence (Q62424 whole entry, looked up): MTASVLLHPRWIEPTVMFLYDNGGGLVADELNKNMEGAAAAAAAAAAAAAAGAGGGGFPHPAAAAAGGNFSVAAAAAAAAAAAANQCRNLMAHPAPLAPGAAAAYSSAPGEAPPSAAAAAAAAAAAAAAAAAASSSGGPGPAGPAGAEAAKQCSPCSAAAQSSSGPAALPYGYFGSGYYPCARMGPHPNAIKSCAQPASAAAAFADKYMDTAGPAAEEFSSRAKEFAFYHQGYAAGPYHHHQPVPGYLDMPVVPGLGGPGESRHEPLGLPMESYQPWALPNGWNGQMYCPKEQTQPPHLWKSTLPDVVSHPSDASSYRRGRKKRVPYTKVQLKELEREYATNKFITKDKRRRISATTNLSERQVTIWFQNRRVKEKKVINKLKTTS

[5] = inhibitors of hydroxyurea-induced Chk1 phosphorylation, primary screen, imaging, HeLa, phospho-Chk1 antibody, percent positive cells (AID 1186); details: hydroxyurea-induced phospho-Chk1 immunofluorescence imaging, higher = more signal
[6] = inhibitors of hydroxyurea-induced Chk1 phosphorylation, primary screen, imaging, HeLa, phospho-Chk1 nuclear intensity (AID 1187); details: hydroxyurea-induced phospho-Chk1 immunofluorescence imaging, higher = more signal

Row | SMILES | composite z-score [1] | composite z-score [2] | z-score [3] | z-score [4] | z-score [5] | z-score [6]
1 | C=C(COC)C(=O)CC[C@@H](OC(=O)c1cccnc1)c1ccccc1OCCO | -0.288 (inactive) | -0.576 | -3.07 | -4.3 (inactive) | 0.329 (inactive) | 0.162 (inactive)
2 | CN(C)CCCCCCNC(=O)[C@@H]1C[C@@H]2C(=O)N[C@@H](CCCCN)C(=O)N2[C@@H]1c1ccc(O)cc1 | 0.802 (inactive) | 0.753 | -1.02 | -1.14 (inactive) | 0.291 (inactive) | 0.481 (inactive)
3 | CC(C)C(=C=CC[C@@H](O)c1cccc(OCCO)c1)C[C@@H](O)COCc1ccccc1 | -0.096 (inactive) | 0.294 | -1.18 | -4.48 (inactive) | -1.66 (inactive) | -0.631 (inactive)
4 | COC(=O)[C@@]1(Cc2ccc(F)cc2)[C@H]2c3cc(C(=O)N(C)C)n(Cc4c(CO)[nH]cc(C)c4=O)c3C[C@H]2CN1C(=O)c1ccccc1 | 0.493 (inactive) | -0.0903 | -1.81 | -5.02 (inactive) | 0.815 (inactive) | 0.493 (inactive)
5 | COC(=O)C1N=C(c2ccc(OCCCO)cc2)N(c2ccccc2)O1 (centres undefined) | 2.4 (inactive) | 0.864 | 0.704 | -3.85 (inactive) | -0.729 (inactive) | -0.63 (inactive)
6 | C=C(CCCC)/C(=C/C[C@H](OC(C)=O)c1ccc(OCCO)cc1)c1cc(C(=O)OC)ccc1OC | -0.124 (inactive) | 0.71 | -2.82 | -3.64 (inactive) | -1.09 (inactive) | -1.97 (inactive)
7 | COc1cc(CO)cc(I)c1O[C@H]1C=C(C(=O)NCCO)C[C@@H](NCC2CCCCC2)[C@@H]1O | 0.0593 (inactive) | 0.465 | -0.68 | -3.57 (inactive) | -1.23 (inactive) | -0.873 (inactive)
8 | COCCOC(=O)N1C(=O)[C@@]2(c3ccccc31)[C@H](c1ccccc1OCCO)N1[C@H](c3ccccc3)[C@H](c3ccccc3)OC(=O)[C@H]1[C@@H]2C(=O)N1CCCCCCC1 | 1.55 (inactive) | 0.846 | -2.01 | 2.31 (inactive) | 0.203 (inactive) | 0.424 (inactive)
9 | CC(=O)NCCCC[C@@H]1NC(=O)[C@H]2C[C@@H](C(=O)NCCCCCNC(=O)CS)[C@@H](c3cccc(OCCO)c3)N2C1=O | 4.01 (inactive) | 0.854 | -0.559 | -3.69 (inactive) | 0.276 (inactive) | 0.591 (inactive)
10 | CCOC(=O)C1=CCC(c2ccco2)N(S(=O)(=O)c2ccc(C)cc2)C1 (centres undefined) | 0.397 (inactive) | 0.704 | -0.0601 | -4.57 (inactive) | -0.641 (inactive) | -0.942 (inactive)
11 | CCCCCCCCCCC(O)C1C=CC2C(=O)N(c3ccccc3)C(=O)C2N1Nc1ccccc1F (centres undefined) | 1.69 (inactive) | 0.538 | 0.157 | 0.356 (inactive) | -0.745 (inactive) | -1.48 (inactive)
12 | CO[C@H]1O[C@H](CO)[C@@H](OC(=O)CCc2ccccc2)[C@H](OC(=O)c2cc3ccccc3[nH]2)[C@H]1OC(=O)c1cc2ccccc2[nH]1 | 0.983 (inactive) | 0.637 | -1.03 | -0.797 (inactive) | -0.616 (inactive) | -1.27 (inactive)
13 | CC(C)CCC[C@@H](C)[C@H]1CC[C@@]2(C)C3=C(CC[C@]12C)[C@@]1(C)CC[C@H](OC(=O)c2ccccc2)C(C)(C)C1CC3 (some centres undefined) | 0.276 (inactive) | 0.0627 | -0.544 | -1 (inactive) | -0.531 (inactive) | -0.299 (inactive)
14 | COc1cc2c(cc1OC)CN(C(=O)[C@@H]1[C@H]3C(=O)O[C@H](c4ccccc4)[C@H](c4ccccc4)N3[C@H](c3ccc(O)cc3)[C@@]13C(=O)Nc1ccc(C#CCCO)cc13)CC2 | 1.33 (inactive) | 0.723 | -1.16 | -2.6 (inactive) | 0.189 (inactive) | 0.28 (inactive)
15 | C#C[C@@H](CC)O[Si](C#CCCCC#N)(C(C)C)C(C)C | 1.09 (inactive) | 0.261 | -0.574 | -1.27 (inactive) | 0.33 (inactive) | 0.0685 (inactive)
16 | COC(=O)[C@@]1(Cc2ccc(F)cc2)[C@H]2c3cc(C(=O)N(C)C)n(Cc4ccc(O)c(OC)c4)c3C[C@H]2CN1C(=O)c1ccccc1 | 0.0137 (inactive) | 0.744 | -1.76 | -6.34 (inactive) | -0.156 (inactive) | -0.131 (inactive)
17 | C=CCC(OC(C)=O)[C@@H]1[C@@H](N(Cc2ccc(-c3ccccc3)cc2)C(=O)Cc2ccc(F)cc2)c2cc(OCCCO)ccc2N1C(=O)Cc1ccc2ccccc2c1 (some centres undefined) | -0.632 (inactive) | 0.233 | -1.3 | -1.5 (inactive) | 0.433 (inactive) | -0.048 (inactive)

Row | SMILES | composite z-score [1] | composite z-score [2] | z-score [3] | z-score [4] | z-score [5] | z-score [6]
18 | Cc1ccc(S[C@]2(C(=O)NCc3ccccc3)CC(=O)N(Cc3cc(C(F)(F)F)cc(C(F)(F)F)c3)[C@@H]2c2ccc(CO)cc2I)cc1 | 1.16 (inactive) | -0.474 | -0.261 | -1.82 (inactive) | 0.0563 (inactive) | 0.249 (inactive)
19 | CC(C)[Si]1(C(C)C)OCc2cc(-c3ccc(-c4ccc(Cl)c(Cl)c4)o3)nc(CCc3ccccc3)c21 | -0.218 (inactive) | -0.355 | -0.946 | 0.0584 (inactive) | -0.691 (inactive) | -0.229 (inactive)
20 | COCCOC(=O)N1C(=O)[C@@]2(c3cc(C#CCC(C(=O)OC)C(=O)OC)ccc31)[C@H](C(=O)NC[C@H](O)c1ccccc1)[C@H]1C(=O)O[C@H](c3ccccc3)[C@H](c3ccccc3)N1[C@@H]2c1ccc(OCCO)cc1 | 3.06 (inactive) | 0.64 | -2.28 | -0.301 (inactive) | 0.0558 (inactive) | 0.176 (inactive)
21 | COCCOC(=O)N1C(=O)[C@@]2(c3cc(C#CCC(C(=O)OC)C(=O)OC)ccc31)[C@H](C(=O)NC[C@H](O)c1ccccc1)[C@H]1C(=O)O[C@H](c3ccccc3)[C@H](c3ccccc3)N1[C@@H]2c1ccc(O)cc1 | 0.363 (inactive) | 0.724 | -1.84 | -1.61 (inactive) | -0.129 (inactive) | -0.117 (inactive)
22 | C=C(C(=O)CC[C@@H](OC(=O)c1ccccc1-c1ccccc1C(=O)O)c1ccccc1OCCO)C(C)C | 0.341 (inactive) | 0.698 | -2.04 | -5.82 (inactive) | 0.57 (inactive) | 0.916 (inactive)
23 | C=CCC(OC(C)=O)[C@@H]1[C@@H](N(Cc2ccc(-c3cccc(C(F)(F)F)c3)o2)C(=O)c2cccc3ccccc23)c2cc(OCCCO)ccc2N1C(=O)Cc1ccc(OC)cc1 (some centres undefined) | 0.309 (inactive) | 0.456 | -2.43 | -1.92 (inactive) | -0.48 (inactive) | 0.0284 (inactive)
24 | C=CCNC(=O)[C@@H]1[C@H]2C(=O)O[C@H](c3ccccc3)[C@H](c3ccccc3)N2[C@H](c2ccc(O)cc2)[C@@]12C(=O)N(C(=O)OCCOC)c1ccc(C#CCCO)cc12 | 2.07 (inactive) | 0.749 | 1.05 | -3.19 (inactive) | 0.116 (inactive) | -0.365 (inactive)
25 | COc1cc(NN2C(C(O)c3cc(OC)c(OC)c(OC)c3)C=CC3C(=O)N(c4ccccc4)C(=O)C32)cc(OC)c1OC (centres undefined) | 0.692 (inactive) | 0.552 | -0.732 | -4.86 (inactive) | 1.06 (inactive) | 0.889 (inactive)
26 | O=C1c2ccccc2[C@](Cc2ccccc2I)(C(=O)NC2CC2)[C@H](c2ccc(CO)cc2)N1Cc1ccccc1C(F)(F)F | 0.135 (inactive) | 0.59 | -1.89 | -4.02 (inactive) | -0.0771 (inactive) | -0.189 (inactive)
27 | O=C(CS)NCCCCCCNC(=O)[C@@H]1C[C@@H]2C(=O)NCC(=O)N2[C@@H]1c1ccc(O)cc1 | 1.06 (inactive) | 0.897 | 0.271 | -1.63 (inactive) | -0.0858 (inactive) | 0.201 (inactive)
28 | CCOC(=O)C1=CC[C@@H](c2ccccc2)N(S(=O)(=O)c2ccc(C)cc2)[C@H]1c1cccc(OC)c1 | -0.285 (inactive) | 0.291 | -2.14 | 0.892 (inactive) | 0.238 (inactive) | -0.67 (inactive)
29 | CN(C)CCCC[C@@H]1NC(=O)[C@@H]2C[C@H](C(=O)O)[C@H](c3cccc(OCCO)c3)N2C1=O | 1.02 (inactive) | 0.0695 | -0.286 | -3.07 (inactive) | 0.043 (inactive) | 0.313 (inactive)
30 | O=C1C2C=CC(C(O)C=Cc3ccc([N+](=O)[O-])cc3)N(Nc3ccccc3)C2C(=O)N1c1ccccc1 (centres undefined) | -0.375 (inactive) | 0.596 | -0.054 | -4.58 (inactive) | -0.744 (inactive) | -0.913 (inactive)
31 | CC(C)[C@H]1NC(=O)[C@@]23C(=O)N[C@@H](Cc4ccccc4)C2[C@H](C)[C@@]2(C)O[C@H]2C3/C=C/CCC/C=C/CNC(=O)[C@H](Cc2ccccc2)NC1=O (some centres undefined) | 0.621 (inactive) | 0.741 | -1.83 | -6.22 (inactive) | -0.165 (inactive) | -0.0036 (inactive)
32 | COCC1=C2[C@@H](CCc3ccccc3)OB(O)C[C@@H]2[C@@H]2C(=O)N(C)C(=O)[C@@H]2C1 | 0.0872 (inactive) | 0.763 | 1.22 | -7.72 (inactive) | 0.684 (inactive) | 1.24 (inactive)
33 | CC(C)(C)OC(=O)CC[C@]12N=C(c3ccc(OCCCO)cc3)O[C@H]1c1ccccc1N(Cc1ccccc1)C2=O | -0.326 (inactive) | 0.802 | -2.21 | -0.817 (inactive) | -0.022 (inactive) | 0.363 (inactive)
34 | C=C(/C(=C/C[C@@H](OC(C)=O)c1ccc(CO)o1)c1cc(C(=O)OC)ccc1OC)C(C)C | 0.698 (inactive) | 0.135 | -0.485 | -4.95 (inactive) | 0.623 (inactive) | 0.273 (inactive)
